Screens deposited in PubChem by Johns Hopkins Ion Channel Center.
ANO1 block = inhibitors of mouse TMEM16A calcium-activated chloride channel; Q8BHY3; HEK293 TMEM16A/YFP iodide influx fluorescence, ionomycin; normalized B-score (activity score, 25-100; higher = stronger inhibition) at 10 µM; 1.2% of 310,000 active; AID 588511;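 active means ratio plate-corrected score three or more library SD toward inhibition, starting fluorescence score within five deviations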;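 further: score derived from kinetic fluorescence span divided by baseline fluorescence per well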
CHT allo act = allosteric activators of human choline transporter CHT | Q9GZV3 | CHT-expressing cells, membrane potential dye, choline EC20; stronger effect = higher value; LV-AA mutant CHT in HEK293 cells | B-score at 10 µM | 0.49% of 310,000 active;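 active means initial fluorescence not abnormally high and integrated response B-score, plate-corrected, over 3 SD above library mean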
Target sequence (Q9GZV3 whole entry, looked up): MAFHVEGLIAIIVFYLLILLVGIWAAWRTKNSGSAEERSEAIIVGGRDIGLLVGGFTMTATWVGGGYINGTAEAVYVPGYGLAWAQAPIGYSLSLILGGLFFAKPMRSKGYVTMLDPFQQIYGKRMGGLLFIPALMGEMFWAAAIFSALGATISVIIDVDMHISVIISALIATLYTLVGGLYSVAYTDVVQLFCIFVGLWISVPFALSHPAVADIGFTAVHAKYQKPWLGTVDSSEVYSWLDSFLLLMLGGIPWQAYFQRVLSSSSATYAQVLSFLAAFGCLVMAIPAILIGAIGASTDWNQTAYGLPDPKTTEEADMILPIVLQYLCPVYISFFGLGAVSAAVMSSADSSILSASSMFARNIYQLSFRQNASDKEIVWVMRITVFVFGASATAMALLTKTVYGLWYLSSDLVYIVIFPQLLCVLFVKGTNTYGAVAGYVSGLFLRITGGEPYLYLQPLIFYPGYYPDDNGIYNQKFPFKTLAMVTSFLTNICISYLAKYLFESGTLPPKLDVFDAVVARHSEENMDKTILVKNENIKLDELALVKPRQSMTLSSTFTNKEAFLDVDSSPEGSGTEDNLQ
TMEM16A act = mouse TMEM16A channel activation, primary screen. HEK293 TMEM16A/YFP-H148Q/I152L, iodide quench fluorescence; stronger effect = lower value. 0.3% of 340,000 active. B-score at 10 µM;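 active means fluorescence-ratio B-score plate-corrected deviation score at least 3 library SD below zero, with starting fluorescence score within 5 deviations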;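 further: channel opened by trigger with iodide after compound preincubation; score built on the fluorescence ratio of max minus min over baseline; more negative score means more quench and so TMEM16A activation or potentiation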
CHT block = human CHT choline transport inhibition | Q9GZV3 | CHT-expressing cells, membrane potential dye, choline response; stronger effect = lower value | B-score at 10 µM | 0.86% of 310,000 active;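 active means B-score over 3 SD under the library average, and starting fluorescence ratio not unusually high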;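 further: choline stimulus applied at its EC90 after an EC20 pre-addition; B-score computed on integrated fluorescence ratio after choline addition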
Active calls of the source: *; i = inactive; · = no result given. An excerpt weighted towards active compounds, which were near 2.4% of everything screened.

SMILES | ANO1 block | CHT allo act | TMEM16A act | CHT block
Cc1cccc(-n2c(O)c(/C=C3/C(c4ccccc4)=Nc4ccccc43)c(=O)[nH]c2=O)c1 | i | i | i | i
CN1CCN(c2ccc([N+](=O)[O-])c3cccnc23)CC1 | i | 7.1* | i | i
CC(C)OP(=O)(OC(C)C)C(O)c1cccnc1 (stereo not drawn) | i | i | i | i
Cc1ccc(N2C(=O)NC(=O)/C(=C\c3cc(C)n(-c4sc5c(c4C#N)CCCC5)c3C)C2=O)cc1 | 25* | i | i | i
C/C1=C\[C@@H](C)C/C=C/[C@H]2[C@@H]3O[C@]3(C)[C@@H](C)[C@H]3[C@H](Cc4c[nH]c5ccccc45)NC(=O)[C@]32C(=O)/C=C/C(=O)[C@@H]1O | 100* | i | -11* | i
Cc1ccccc1C1=NCC(=O)N(CC(=O)NCc2ccco2)c2sc3c(c21)CCCC3 | i | i | i | i
CCc1nn(CC(=O)N2CCC3(CC2)OCCO3)c(=O)c2cc3ccccc3n12 | i | i | i | i
COC1CCC(OC2CC(C3(C)CCC4(CC(O)C(C)C(C(C)/C=C(\C)C(=O)C(C)CC(C)C(=O)O)O4)O3)OC3(OC(C4OC(O)(CO)C(C)CC4C)CC3C)C2C)OC1C (stereo not drawn) | · | · | -4.8* | ·
N=c1c2c(n(Cc3ccc(Cl)cc3Cl)c3c1CCC3)CCCC2 | i | 6.4* | i | i
CC(C)(C)c1cc([N+](=O)[O-])cc(C(C)(C)C)c1O | 100* | i | · | i
O=C(Nc1ccc(F)cc1F)c1cccnc1Oc1cccc(C(F)(F)F)c1 | i | i | i | i
O=C([O-])c1ccc(-[n+]2c(-c3ccccc3)cc(-c3ccccc3)cc2-c2ccccc2)cc1 | i | i | i | i
Cc1c2cnn(CC(=O)N3CCC4(CC3)OCCO4)c(=O)c2c(C)n1Cc1ccc(F)cc1 | i | i | i | i
CC1CC(C)CC(C)C(O)C(C#N)=CC=CCC(C2CCCC2C(=O)O)OC(=O)CC(O)C(C)C1 (stereo not drawn) | · | · | i | ·
O=C(O)COc1ccc(Cl)cc1Cl | i | i | i | i
Clc1ccc(C[n+]2c(-c3ccccc3)cc(-c3ccccc3)cc2-c2ccccc2)cc1 | 25* | i | i | -8.9*
CCOc1ccc(-c2cc(C)[n+](CCO)c(-c3ccc(OCC)cc3)c2)cc1 | i | i | i | i
C=C(C)CN1CC[C@]23c4c5ccc(O)c4O[C@H]2c2[nH]c4ccccc4c2C[C@@]3(O)C1C5 | i | i | · | -5.3*
CC(C)COc1ccc(C2(C#N)CC[N+](C)(C)CC2)cc1 | i | i | i | i
CCCC(C)C1C(C#N)=C(N)Oc2c1c(=O)oc1ccccc21 (stereo not drawn) | 100* | i | i | i
N#CC(C#N)=NNc1ccc(-n2ccc(C(F)(F)F)n2)cc1 | 100* | i | -4.6* | i
COC1C(OC(=O)c2ccc(C)[nH]2)C(O)C(Oc2ccc3c(O)c(NC(=O)c4ccc(O)c(CC=C(C)C)c4)c(=O)oc3c2Cl)OC1(C)C (stereo not drawn) | 100* | i | i | i
CCCCNS(=O)(=O)c1ccc(OCC(=O)N2CCN(Cc3ccc4c(c3)OCO4)CC2)cc1 | i | i | -4.7* | i
CCC1C=CC=CC[C@H](C)[C@@H](O)[C@](C)(O)C(=O)[C@@H](C)[C@H](O)[C@@H](C)C(=O)[C@H](C)[C@@H](O)[C@H](C)C=CC(=O)OC2[C@@H](C)C(CC1)OC1(CC[C@@H](C)C(C[C@H](C)O)O1)[C@@H]2C (stereo partly drawn) | 25* | i | · | i
CCOCC(=O)NC1CCSC1=O (stereo not drawn) | i | i | i | i
SMILES | ANO1 block | CHT allo act | TMEM16A act | CHT block
COc1ccc(OC)c(N2C(=O)NC(=O)C3(Cc4cc(C)ccc4N(C)C3)C2=O)c1 (stereo not drawn) | i | i | i | i
COCCCN1Cc2ccccc2C1=N | i | i | i | i
CCCC[N+]1(C)[C@@H]2CC(OC(=O)[C@H](CO)c3ccccc3)C[C@H]1[C@@H]1O[C@@H]12 (stereo partly drawn) | i | i | -10* | i
C[C@@H](N)Cc1cnc[nH]1 | i | i | i | i
Cc1cc(=O)oc2cc(OCC(=O)N3CCN(C(C)c4ccccc4)CC3)c(Cl)cc12 (stereo not drawn) | · | · | -42* | ·
COc1cc(/C=C/c2nc3ccccc3c(=O)n2-c2cccc(O)c2)ccc1O | i | i | -5.2* | i
CCOCN(C(=O)CCl)c1c(C)cccc1CC | i | i | i | i
CCNC(=S)N(C)CCc1cc2c(c(OC)c1C=C1C(=O)N(C)C(=O)N(C)C1=O)OCO2 | i | i | i | i
O=[N+]([O-])c1ccccc1-c1cc(-c2ccccc2)cc(-c2ccccc2)[n+]1Cc1ccccc1Cl | i | i | · | -5.3*
CC1=NN(c2ccccc2)C(=O)/C1=C/c1c(O)[nH]c(=S)[nH]c1=O | i | i | i | i
Cc1ncc2n1-c1ccc(Cl)cc1C(c1ccccc1F)=NC2 | · | · | i | ·
O=C(Cn1ncc2c3ccccc3n(Cc3ccccc3F)c2c1=O)N1CCC2(CC1)OCCO2 | i | i | -21* | i
COC(=O)C1=C(c2ccc(OC)c(OC)c2)C[C@@H]2CC[C@H]1N2C(=O)NC(C)C | · | · | i | ·
Cn1cnnc1Sc1cc(N2CCNCC2)ccc1[N+](=O)[O-] | i | i | i | i
CN(C)C=C1C(=O)N(C2CCCCC2)C(=O)N(C2CCCCC2)C1=O | i | i | i | -5.4*
Cc1ccc(C(=O)O)cc1N=Nc1c(O)[nH]c(=O)[nH]c1=O | i | i | i | i
O=C(NN=Cc1ccc(N(CCCl)CCCl)cc1)C(=O)c1c[nH]c2ccccc12 | · | · | i | ·
COC(=O)C1=C(c2ccc3ccccc3c2)C[C@@H]2CC[C@H]1N2C | · | · | i | ·
COC(=O)C1=C(C(=O)OC)C2OC1c1cc3ccccc3cc12 | · | · | -4.9* | ·
CCOc1ccc(-c2c(C)n(-c3ccc(OCC)cc3)c3[n+]2CCCCC3)cc1 | 25* | i | i | i
Cn1c(O)c(/C=C2\C=Nc3ccccc32)c(=O)n(C)c1=O | i | i | -4.8* | i
CCCCn1c(O)c(C(CC)=Nc2ccc(OC)cc2OC)c(=O)[nH]c1=O | 25* | i | i | i
C=Cn1ccnc1P(=S)(c1ccccc1)c1nccn1C=C | i | i | i | i
COc1ccc(N2C(=O)NC(=O)/C(=C\c3ccc([N+](=O)[O-])s3)C2=O)cc1 | i | i | -6.4* | i
CCC1(O)CCC2C3CCC4=CC(=O)CCC4C3CCC21CC (stereo not drawn) | · | · | -4.8* | ·
CCC(=O)N1c2ccc(S(=O)(=O)CCC(=O)N3CCC4(CC3)OCCO4)cc2CC1C (stereo not drawn) | i | i | i | i
